# Source: PubChem
# Shown is part of a subset that was picked to be rich in hits.
# KDM5B inhibitor – Primary screen for KDM5B Histone Demethylases FDH-coupled qHTS | Lysine-specific demethylase 5B (Homo sapiens), Q9UGL1 | KDM5B demethylase, FDH-coupled NADH fluorescence (FDH is formaldehyde dehydrogenase) | Potency, µM (titrated, usually from 57.7 µM), actives largely listed as inhibitors | hit rate 2.6% among 220,000 | AID 1347165, 2019; active = well fitted inhibition curve with a large enough effect; also: 0% is about no effect; nearly all actives have a fitted effect of over 70% in size
#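 KDM5BΔAP (200 nM final) in 50 mM HEPES pH 7.5, 0.01% Tween-20 was preincubated 10 min at RT with compound over a concentration range. Substrate mix (H3K4me3 12.5 µM, α-KG 25 µM, Fe²⁺, ascorbate, NAD⁺, FDH) was added, and NADH fluorescence change over 30 min gave dose-response curves.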
# * hit, by the source's call; i = inactive; ! = not active in a repeat. Potency is read from the fitted curve at half-maximal effect.
SMILES,KDM5B inhibitor
C=CCc1ccccc1OCCN(C)Cc1ncnn1CC,i
COCCN1CCNc2nc(CNCc3cccc(Cl)c3)n(Cc3ccccc3)c2C1=O,i
CC(=O)/C(=C1\NC(C)(C)Cc2cc(C)c(C)cc21)c1ccccc1,i
CCCCNC(=O)c1c(-c2ccccc2)c(-c2ccccc2)nn(C)c1=O,i
CCOc1ccccc1C(=O)NCc1nnc2ccc(-c3ccccc3)nn12,25µM*
Cc1ccc2c(CN3CCc4cc(S(N)(=O)=O)ccc43)cc(=O)oc2c1,i
O=C1Nc2ccc(-c3ccc4c(c3)OCO4)cc2C(=O)N2CC[C@H](NC(=O)N3CCOCC3)[C@@H]12,i
Cc1ccccc1C(=O)N1CCC2(CC1)CN(c1ncccn1)CC2CO (stereo unspecified),32µM*
O=C(O)CNC(=O)Cn1ccc2ccc(OCc3ccccc3)cc21,i
COc1ccc(-c2cc(C(=O)N3CCC3)c3ccccc3n2)cc1,i
COCCN1C(=O)c2ccccc2C(C(=O)NCCc2c[nH]c3ccccc23)C12CCCC2 (stereo unspecified),22µM*
COC(=O)c1c(COC(=O)c2ccc(N3CCCS3(=O)=O)cc2)nc2ccccc2c1C,i
Cc1noc2c(-c3cccc(CO)c3)cc(-c3cccc(C(F)(F)F)c3)nc12,i
COCCOCC(=O)N1CC(Oc2ccccc2-c2nc(C3CC3)no2)C1,i
CCc1noc(-c2ccn3c(CNC(=O)c4ccc(F)cc4)nnc3c2)n1,13µM*
C[S+](=O)([O-])NC1CCN(c2nc3ncccc3o2)CC1,35µM*!
O=C1CCCCC(Cc2ccccc2)(C(=O)NCc2cccc(F)c2)N1 (stereo unspecified),i
CCC(C(=O)NCc1cc(C)ccc1OC)c1ccccc1 (stereo unspecified),i
Cc1cc(C(=O)OCC(=O)Nc2ccccc2F)c2ccccc2n1,i
CCCNC(=O)N1CC[C@@H](CC(=O)O)[C@@H](CC2=NCCc3ccc(OC)cc32)C1,40µM*
Cc1ccc(CCNC(=O)C2CCCC2)o1,i
O=C1CC2(CCN(S(=O)(=O)c3ccccc3)CC2)Oc2cc(Cl)ccc21,i
Cc1cccn2c(=O)c(C(=O)NCc3ccc(F)cc3)c(O)nc12,i
O=[S+]([O-])(c1ccc(Br)cc1)c1nnn2c1nc(NCc1ccc(F)cc1)c1ccccc12,i
FC(F)(F)c1ccccc1CNCc1ccccc1,i
SMILES,KDM5B inhibitor
COC(=O)c1cc(-c2ccc(F)cc2)nc2onc(C3CC3)c12,i
O=C(Nc1ccc2nc[nH]c(=O)c2c1)c1ccc(Br)cc1Cl,i
O=C(CCc1ccccc1Cl)NCc1cccc(C(F)(F)F)c1,i
O=C(CCc1ccccc1)NCc1nnc2ccc(-c3ccccc3)nn12,28µM*
CC(C)(C)NC(=O)N1CCCN(c2ccc(C(F)(F)F)cn2)CC1,i
O=C(COc1ccccc1)N[C@H]1CO[C@H]2[C@@H]1OC[C@@H]2Nc1nccc(-c2cccs2)n1,28µM*
CC1=C[C@@H](CN2CCN(c3ccccn3)CC2)[C@H](C(C)C)C[C@H]1Cc1nnc(-c2ccc([N+](=O)[O-])cc2)o1,i
CCC1(C(=O)NCc2cccc(F)c2)CCCCC(=O)N1 (stereo unspecified),i
CCc1nnsc1C(=O)NCC1(c2ccc(F)cc2)CCCC1,i
Cc1ccsc1C(=O)OCC(=O)N1c2ccccc2NC(=O)C1(C)C,i
CC1(CNc2ccccc2)COc2ccc(C(=O)N3CC(O)C3)cc2N1 (stereo unspecified),i
O=C(Nc1cc(Cl)cc(Cl)c1)C(c1ccccc1)N1CCN(C(=O)C2CC2)CC1 (stereo unspecified),i
Cc1ccc(/C=C2\Cc3ccccc3C2=O)cc1,i
CN(C)C(=O)c1ccc2c(c1)N(C)C(CC(=O)NCC(C)(C)O)CO2 (stereo unspecified),i
NC(=O)COc1ccc(C(=O)N[C@@H]2CN(C(=O)NC3CCCCC3)CCC[C@H]2O)cc1,i
O=C(NCCc1c[nH]c2ccccc12)c1ccc(-c2ccccc2)cc1,i
Cc1ccccc1C(=O)N(C)Cc1ccc(-c2ccccc2)cc1,i
CN(C)c1ncccc1CNC(=O)C1CCCN(S(C)(=O)=O)C1 (stereo unspecified),i
CC(=O)NC1CCN(c2nc3ncccc3o2)CC1,28µM*
CC(C)c1ccccc1NC(=O)c1cccs1,i
CC(C)CC(=O)NCCC1=CCCCC1,i
COc1ccc(C(=O)NC2CCN(c3nc4ncccc4o3)CC2)cc1,22µM*
Cc1cccc(CN2CCC3(CC2)CCN(Cc2cccc(O)c2)CC3CO)n1 (stereo unspecified),i
CCC[C@H]1CN(CCCOc2ccc(C(N)=O)cc2)C[C@@H]1NC(C)=O,i
Cc1nc(C23CC4CC(CC(C4)C2)C3)c(C)o1,i
SMILES,KDM5B inhibitor
COCC(=O)N[C@H]1CCN2C(=O)c3ccccc3NC(=O)[C@@H]2C1,i
O=C1c2cnc(-c3ccccc3OCc3ccccc3)nc2OCCN1CC1CC1,32µM*
Fc1ccccc1-c1noc(-c2nc(-c3ccncc3)no2)n1,i
COc1cccc(CNC(=O)c2ccc3c(c2)NC(=O)CS3)c1,i
O=C(COC(=O)C12CC3CC(CC(Cl)(C3)C1)C2)Nc1cccc([N+](=O)[O-])c1,i
COCCNc1oc(-c2ccc(OC)cc2)nc1S(=O)(=O)c1ccccc1,i
O=C(NC1CC1)C1c2ccccc2C(=O)N(C2CCCCC2)C12CCCCC2 (stereo unspecified),i
Cc1noc([C@@H]2CN(C(=O)c3ccc4cc[nH]c4c3)C[C@H]2CO)n1,25µM*
Nc1c(C(=O)O)cccc1[N+](=O)[O-],i
O[C@@H]1[C@@H](Cn2cc(-c3cccnc3)nn2)C[C@@H](NCc2ccc(F)cc2)[C@@H]1O,i
COc1ccccc1C(=O)N1CCC2(CC1)COc1ccccc1CN2,i
O=C(N[C@@H]1CN(Cc2ccccn2)CCC[C@H]1O)c1ccc(OCc2ccccc2)cc1,i
Cc1ccc(-c2cn3c(n2)N(C(=O)Cn2ccnc2C)CCC3)cc1,i
COc1ccc(CN2CCC[C@H]2c2nc(-c3cncnc3N)no2)c(O)c1,32µM*
CNC(=O)[C@@H]1CN(C(=O)c2ccc(F)cn2)C[C@H]1COC,i
Cc1cc(C)c(NC(=O)c2ccc3c(c2)CCC3)c(Cl)c1,i
O=S(=O)(NCc1ccccc1Cn1cccn1)c1ccc(Cl)c(C(F)(F)F)c1,i
CN(C(=O)COC(=O)/C=C/c1cccc2cccnc12)c1ccccc1,i
CCS(=O)(=O)c1ccc2oc([C@H]3CCN(C(C)C)C3)nc2c1,40µM*
COC[C@@H]1CN(c2cnccn2)C[C@H]1C(=O)NCc1ccc(C)c(C)c1,18µM*
CCC(C)c1ccc(NC(=O)CCc2ncc(-c3ccc(F)cc3)o2)cc1 (stereo unspecified),i
CC(Sc1nc(Cl)nc2nc[nH]c12)C(=O)N1CCN(c2ccccc2F)CC1 (stereo unspecified),i
O=[N+]([O-])c1ccc(-c2csc(Nc3cccc4ccccc34)n2)cc1,i
O=C(CN1CCN(c2ccccn2)CC1)Nc1cccc(Br)c1,i
Cc1cc(C)c(CNC(=O)c2nc(-c3cccc(O)c3)cc3c2ccn3C)c(=O)[nH]1,35µM*
O=C1CO[C@H]2CN(c3ncccn3)C[C@H]2N1Cc1ccncc1,40µM*
CCc1ccc(N2CC(c3noc(-c4ccc(C)nc4)n3)CC2=O)cc1 (stereo unspecified),i
Cc1c(NC(=O)c2cc3cc(F)ccc3[nH]2)c(=O)n(-c2ccccc2)n1C,i
